Test results from PubChem BioAssay (NCI).
The panel holds about 79,000 compounds, 15% with a hit somewhere; the sample as a whole holds those more often. Activity calls are given as the source filed them. No stated cut-off is given here; in the data, active means growth inhibition above about 70%; inactive means the rest.

Assays:
[1] = NCI Yeast Anticancer Drug Screen. Data for the rad52 strain (AID 147);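 further: 0% = growth of vehicle-treated control cultures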; details: S. cerevisiae rad52 mutant growth inhibition, stronger effect = higher value
Procedure, shortened: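 Screen used a yeast mutant impaired in DNA repair. After compound exposure, growth was measured. Values reflect inhibition compared with vehicle-treated cells.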

[2] = NCI Yeast Anticancer Drug Screen. Data for the wt1 strain (AID 149);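 further: 0% = growth of vehicle-treated wt1 cultures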; details: S. cerevisiae wt1 strain (SPY 50644) growth inhibition, stronger effect = higher value
Procedure, shortened: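 Readout: yeast growth inhibition, normalised to vehicle controls, in the wt1 strain exposed to test compounds.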

[3] = NCI Yeast Anticancer Drug Screen. Data for the rad50EPP+ strain (AID 151);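 further: 0% = growth of vehicle-treated control cultures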; details: S. cerevisiae rad50 mutant strain, stronger effect = higher value
Procedure, shortened: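 Exposing the rad50EPP+ strain to each compound, growth was compared with vehicle-only cultures to give inhibition.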

[4] = NCI Yeast Anticancer Drug Screen. Data for the mgt1 strain (AID 153); details: S. cerevisiae mgt1 mutant growth inhibition, stronger effect = higher value
Procedure, shortened: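 Genetically defined yeast (mgt1) treated with compound; inhibition of growth expressed against vehicle-treated controls.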

[5] = NCI Yeast Anticancer Drug Screen. Data for the rad50 strain (AID 155);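 further: 0% = growth of vehicle-only cultures of the same strain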; details: S. cerevisiae rad50 strain growth inhibition, stronger effect = higher value
Procedure, shortened: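 Compounds were tested on a yeast strain with an engineered DNA damage repair alteration; the reported value is growth inhibition normalised to vehicle treatment.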

[6] = NCI Yeast Anticancer Drug Screen. Data for the mec2-1 strain (AID 157); details: S. cerevisiae mec2-1 strain, stronger effect = higher value
Procedure, shortened: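 Readout is yeast growth inhibition, normalised to vehicle-treated controls, in the mec2-1 strain exposed to compound.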

[7] = NCI Yeast Anticancer Drug Screen. Data for the sgs1 mgt1 strain (AID 161);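 further: 0% = growth of cultures given vehicle only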; details: S. cerevisiae sgs1 mgt1 strain, stronger effect = higher value
Procedure, shortened: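 Compounds are added to genetically altered yeast, and growth is compared with cultures given vehicle alone to give percent inhibition.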

[8] = NCI Yeast Anticancer Drug Screen. Data for the CLN2oe strain (AID 163);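 further: 0% = growth of vehicle-only control cultures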; details: S. cerevisiae CLN2oe strain, stronger effect = higher value
Procedure, shortened: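 Values reflect how much compound exposure reduced yeast growth, referenced to vehicle-exposed cells. Assay organism is a strain with a defined genetic change affecting cell-cycle control.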

[9] = NCI Yeast Anticancer Drug Screen. Data for the cln2 rad14 strain (AID 165);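 further: 0% = growth equal to vehicle treated cultures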; details: S. cerevisiae cln2 rad14 strain, stronger effect = higher value
Procedure, shortened: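 Relative to vehicle controls, growth inhibition of compound-treated cln2 rad14 yeast was recorded.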

[10] = NCI Yeast Anticancer Drug Screen. Data for the bub3 strain (AID 167); details: S. cerevisiae bub3 mutant strain, stronger effect = higher value
Procedure, shortened: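 Growth of a checkpoint-deficient yeast mutant is measured after compound exposure. Values represent inhibition relative to vehicle.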

[11] = NCI Yeast Anticancer Drug Screen. Data for the wt2 strain (AID 169);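 further: 0% = growth of vehicle-treated yeast cultures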; details: S. cerevisiae wt2 strain growth inhibition, stronger effect = higher value
Procedure, shortened: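 Values express reduction in yeast growth under compound treatment, referenced to vehicle-treated cells.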

[12] = NCI Yeast Anticancer Drug Screen. Data for the mlh1 strain (AID 171);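 further: 0% = growth of vehicle-treated control cultures of the same strain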; details: S. cerevisiae mlh1 strain growth inhibition, stronger effect = higher value
Procedure, shortened: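 Steps: expose the defined-mutant yeast strain to compound; expose a parallel culture to vehicle; measure growth; express compound effect as inhibition relative to the vehicle culture.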

[13] = NCI Yeast Anticancer Drug Screen. Data for the sgs1 strain (AID 173);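 further: 0% = growth of vehicle-only control cultures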; details: S. cerevisiae sgs1 mutant, stronger effect = higher value
Procedure, shortened: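 Treat defined-mutant yeast with compound; measure growth; calculate inhibition relative to vehicle-treated cells.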

[14] = NCI Yeast Anticancer Drug Screen. Data for the mlh1 rad18 strain (AID 175); details: S. cerevisiae mlh1 rad18 strain growth inhibition, stronger effect = higher value
Procedure, shortened: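 Test agents were incubated with a yeast strain of defined genotype (DNA damage repair defect). Inhibition of growth was derived by comparison with vehicle-exposed cultures.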

[15] = NCI Yeast Anticancer Drug Screen. Data for the rad18 strain (AID 177); details: S. cerevisiae rad18 mutant growth inhibition, stronger effect = higher value
Procedure, shortened: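 A genetically defined yeast mutant impaired in DNA damage repair was treated with test compounds, then its growth was measured against cultures receiving vehicle alone.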

[16] = at 5.0 µM (retest, dose inferred, filed as 0.5)
[17] = at 50.0 µM (retest, dose inferred, filed as 5.0)

Measured: growth inhibition

COc1c(O)c(C=O)c(Br)c(C=O)c1O
inactive: [1]; at 1.2 µM 2% | [1]; at 3.7 µM 6% | [1]; at 11.0 µM 17% | [1]; at 33.0 µM 49% | [2]; at 1.2 µM 0% | [2]; at 3.7 µM 5% | [2]; at 11.0 µM 4% | [2]; at 33.0 µM 17% | [2]; at 100.0 µM 68% | [3]; at 1.2 µM 24% | [3]; at 3.7 µM 43% | [4]; at 1.2 µM -2% | [4]; at 3.7 µM 0% | [4]; at 11.0 µM 8% | [4]; at 33.0 µM 30% | [5]; at 1.2 µM 4% | [5]; at 3.7 µM 7% | [5]; [16] 16% | [5]; at 11.0 µM 15% | [5]; at 33.0 µM 47% | [6]; at 1.2 µM 3% | [6]; at 3.7 µM 6% | [6]; [16] 16% | [6]; at 11.0 µM 14% | [6]; at 33.0 µM 47% | [7]; [16] 16% | [8]; at 1.2 µM 2% | [8]; at 3.7 µM 0% | [8]; at 11.0 µM 17% | [8]; at 33.0 µM 40% | [9]; [16] 12% | [9]; at 50.0 µM 66.5% | [10]; at 1.2 µM -4% | [10]; at 3.7 µM -1% | [10]; [16] -1% | [10]; at 11.0 µM 3% | [10]; at 33.0 µM 54% | [11]; at 1.2 µM -1% | [11]; at 3.7 µM 2% | [11]; at 11.0 µM 5% | [11]; at 33.0 µM 30% | [12]; at 1.2 µM 5% | [12]; at 3.7 µM 2% | [12]; at 11.0 µM 9% | [12]; at 33.0 µM 43% | [13]; at 1.2 µM -2% | [13]; at 3.7 µM 3% | [13]; at 11.0 µM 12% | [13]; at 33.0 µM 53% | [14]; [16] 7% | [15]; at 1.2 µM 0% | [15]; at 3.7 µM -1% | [15]; at 11.0 µM 5% | [15]; at 33.0 µM 24%
active: [1]; at 100.0 µM 91% | [3]; at 11.0 µM 75% | [3]; at 33.0 µM 95% | [3]; at 100.0 µM 99% | [4]; at 100.0 µM 82% | [5]; [17] 97% | [5]; at 50.0 µM 98.2% | [5]; at 100.0 µM 86% | [6]; [17] 98% | [6]; at 50.0 µM 82.1% | [6]; at 100.0 µM 95% | [7]; [17] 96% | [7]; at 50.0 µM 99% | [8]; at 100.0 µM 90% | [9]; [17] 95% | [10]; [17] 98% | [10]; at 50.0 µM 98.9% | [10]; at 100.0 µM 97% | [11]; at 100.0 µM 89% | [12]; at 100.0 µM 95% | [13]; at 100.0 µM 94% | [14]; [17] 98% | [14]; at 50.0 µM 99% | [15]; at 100.0 µM 90%

COc1cc(/C=C2\NC(=O)N(/C=C3\C(=O)Oc4ccccc4C3=O)C2=O)ccc1O
active: [1]; at 33.0 µM 79% | [1]; at 100.0 µM 96% | [2]; at 100.0 µM 95% | [4]; at 100.0 µM 94% | [5]; at 33.0 µM 75% | [5]; [17] 95% | [5]; at 50.0 µM 88.4% | [5]; at 100.0 µM 95% | [6]; [17] 97% | [6]; at 50.0 µM 77.5% | [6]; at 100.0 µM 96% | [7]; [17] 92% | [7]; at 50.0 µM 93.9% | [8]; at 33.0 µM 86% | [8]; at 100.0 µM 96% | [10]; [17] 90% | [10]; at 50.0 µM 90.8% | [10]; at 100.0 µM 93% | [12]; at 33.0 µM 82% | [12]; at 100.0 µM 96% | [13]; at 33.0 µM 89% | [13]; at 100.0 µM 97% | [14]; [17] 95% | [14]; at 50.0 µM 89.5% | [15]; at 33.0 µM 77% | [15]; at 100.0 µM 94%
inactive: [1]; at 1.2 µM -3% | [1]; at 3.7 µM 1% | [1]; at 11.0 µM 16% | [2]; at 1.2 µM 2% | [2]; at 3.7 µM 3% | [2]; at 11.0 µM 3% | [2]; at 33.0 µM 63% | [3]; at 1.2 µM -1% | [3]; at 3.7 µM -1% | [3]; at 11.0 µM 1% | [3]; at 33.0 µM 4% | [3]; at 100.0 µM 3% | [4]; at 1.2 µM -3% | [4]; at 3.7 µM -3% | [4]; at 11.0 µM 4% | [4]; at 33.0 µM 62% | [5]; at 1.2 µM -6% | [5]; at 3.7 µM -17% | [5]; [16] -1% | [5]; at 11.0 µM -9% | [6]; at 1.2 µM -1% | [6]; at 3.7 µM -3% | [6]; [16] -4% | [6]; at 11.0 µM 5% | [6]; at 33.0 µM 68% | [7]; [16] -11% | [8]; at 1.2 µM 0% | [8]; at 3.7 µM 1% | [8]; at 11.0 µM 15% | [10]; at 1.2 µM -3% | [10]; at 3.7 µM -2% | [10]; [16] -16% | [10]; at 11.0 µM 1% | [10]; at 33.0 µM 69% | [12]; at 1.2 µM -1% | [12]; at 3.7 µM 0% | [12]; at 11.0 µM 6% | [13]; at 1.2 µM -1% | [13]; at 3.7 µM -1% | [13]; at 11.0 µM 14% | [14]; [16] 4% | [15]; at 1.2 µM -1% | [15]; at 3.7 µM -3% | [15]; at 11.0 µM -1%
